Reference: PubChem BioAssay AID1211 (NMMLSC, 2008)
Active and inactive are the calls of the source. The rule behind the calls is not given here.

These compounds were tested against Estrogen receptor (Homo sapiens) (UniProt P03372) (assay: displacement of fluorescent estrogen from ERalpha – cell-based, Cos7 ERalpha-GFP, flow cytometry, primary screen (AID 1211;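 note: 0% = DMSO vehicle wells and 100% = no E2-Alexa633 signal left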)). Conditions: fluorescent ligand competition, at 10 µM, hits give high values.
Estrogen receptor (Homo sapiens), sequence (P03372 whole entry, looked up): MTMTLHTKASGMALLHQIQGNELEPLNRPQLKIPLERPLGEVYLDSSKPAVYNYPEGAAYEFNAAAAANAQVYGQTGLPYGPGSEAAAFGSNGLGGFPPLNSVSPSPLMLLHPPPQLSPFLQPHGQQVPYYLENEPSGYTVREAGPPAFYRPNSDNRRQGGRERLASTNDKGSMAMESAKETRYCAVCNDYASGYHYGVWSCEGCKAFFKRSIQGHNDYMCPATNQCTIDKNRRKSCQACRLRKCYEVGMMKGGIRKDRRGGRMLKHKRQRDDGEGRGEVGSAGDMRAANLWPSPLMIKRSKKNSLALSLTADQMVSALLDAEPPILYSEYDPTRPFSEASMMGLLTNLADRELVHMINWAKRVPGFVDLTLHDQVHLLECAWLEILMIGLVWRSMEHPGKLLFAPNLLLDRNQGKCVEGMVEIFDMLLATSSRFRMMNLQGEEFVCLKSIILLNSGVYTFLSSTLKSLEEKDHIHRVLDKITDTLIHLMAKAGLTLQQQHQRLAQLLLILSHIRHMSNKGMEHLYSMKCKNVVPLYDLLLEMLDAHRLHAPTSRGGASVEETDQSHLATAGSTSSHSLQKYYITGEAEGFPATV

Inhibition of ligand binding, inactive:
CCn1c(SCC(=O)Nc2ccc3c(c2)oc2ccccc23)nnc1-c1ccc(N)cc1 44%
CCc1nc(N)nc(N)c1-c1ccc(Cl)cc1 26%
C/C(N)=C(/C#N)C(=O)CSc1nnc(Nc2ccccc2C)s1 48%
CC1CCc2c(sc(NC(=O)c3ccc(Cn4cc([N+](=O)[O-])cn4)o3)c2C#N)C1 (stereo unspecified) 44%
COc1ccccc1/C=c1\sc2nc(-c3ccco3)nn2c1=O 40%
Cc1ccc(-c2cc(C(=O)NCc3ccco3)c3ccccc3n2)o1 60%
COc1cccc([C@@H]2Oc3ccc(OC)cc3C(=O)[C@H]2O)c1 37%
c1coc(-c2nnc3sc(Cc4cccs4)nn23)c1 24%
CCCCNS(=O)(=O)c1ccc(NC(=O)C(Sc2ccccc2)c2ccccc2)cc1 (stereo unspecified) 25%
ON=C1/C(=N\O)CC2(C/C1=N/O)OCCO2 33%
COc1ccc2nc3oc(C(=O)N4CCN(c5cccc(C(F)(F)F)c5)CC4)cc3cc2c1 45%
COc1ccccc1NC(=O)c1ccccc1NC(=O)c1cc(Cl)ccc1NC(=O)c1ccco1 32%
Cc1cc(C)nc(NC(=O)CSc2nn(C)c(=S)s2)n1 23%
Cc1noc(C)c1S(=O)(=O)N(CC(=O)O)c1ccc2c(c1)OCO2 0%
CCOc1ccc(CC2S/C(=N/c3ccccn3)NC2=O)cc1 (stereo unspecified) 8%

Inhibition of ligand binding, active:
COc1ccc(/C=N/NC(=O)c2nc(-c3ccccc3)cc(-c3ccccc3)n2)cc1O 56%
